In all, about 33,000 sequences were measured (“e-score”: median about -0.038, highest 2% from about 0.33 on). The sample holds the highest values, similar sequences and a random draw of the others, so the mix is not that of the screen.

The source of these data is article PMC6212790, “How bacterial xenogeneic silencer rok distinguishes foreign from self DNA in its resident genome”.

The test concerns the target T1, GST-Rok-C97-191 (Bacillus subtilis subsp. subtilis str. …, UniProt O34857 97-191).
T1 sequence: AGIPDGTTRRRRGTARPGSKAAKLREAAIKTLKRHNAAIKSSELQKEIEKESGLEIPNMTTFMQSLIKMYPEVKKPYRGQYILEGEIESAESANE
The test is described as follows: protein binding microarray; Rok is a gene silencer of Bacillus subtilis; high values mean tight binding. Conditions: protein: recombinant; tags: GST (pTH5325, pDEST15-Magic modified); dsDNA, one strand shown. In short, it runs like this: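 Every oligonucleotide joins a 25-mer constant primer to a 35-mer variable part drawn from a de Bruijn sequence of order 10, so each non-palindromic 8-mer appears at least 32 times and each palindromic 8-mer 16 times. The preference for every 8-mer is reported as a unitless, rank-based enrichment score (E-score). This score spans 0.5 for the most favored 8-mer to −0.5 for the most disfavored.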
For AACGCCAG, the binding signal is -0.0768 E-score. The value for AAGATATC was 0.2 E-score; that for GATTCTAA was 0.086 E-score.

As for AATCTACG, the binding signal amounted to 0.36 E-score. On to GCGGCCAA, for which the binding signal turned out to be -0.114 E-score. The value for ACATCGAG was 0.0748 E-score. The value for AATTAGAA was 0.202 E-score; that for ACTAAGGA was 0.268 E-score. In the case of CTTTTATC it was 0.0697 E-score; in that of CCTTTTCC, -0.198 E-score; in that of AAAATTAC, 0.327 E-score.

For CCTAATTC, the binding signal is 0.115 E-score. The value for AGACCTAG was 0.0543 E-score; that for AGATAGAG was 0.128 E-score.

As for AATGGTAG, the binding signal is 0.441 E-score. As to ACATAGAG, the binding signal came out at -0.0925 E-score. For AAAATACA, the binding signal worked out at 0.32 E-score.

Turning to AATCGTGA, the binding signal was -0.118 E-score. Consider TATAGTAA, for which the binding signal was 0.346 E-score. The value for GCTAGCTA was 0.119 E-score. In the case of CCTCTTCA it was -0.193 E-score; in that of GAATAATA, 0.349 E-score. Regarding ACATCTTC, the binding signal was 0.0581 E-score. In the case of CACCGATA it was 0.152 E-score; in that of GATAGCGA, 0.0913 E-score; in that of AAATTCTC, 0.0486 E-score. In the case of CAGTGGGA, the binding signal is -0.131 E-score. In the case of ACGGACCA it was -0.109 E-score; in that of CCCACTAC, 0.0131 E-score; in that of GACTATCA, -0.147 E-score. The value for ATTAGTTG was 0.118 E-score; that for GCATAGAC was -0.0624 E-score. With GTGTTGTA, the binding signal was found to be 0.158 E-score. In the case of CCGGACCG it was -0.0456 E-score.

In the case of AGACCACG, the binding signal turned out to be -0.138 E-score. The value for ATGTAAAG was 0.164 E-score; that for ATAAAAAT was 0.28 E-score; that for AACGAGAG was -0.0985 E-score. In the case of AAGAGAGA it was -0.188 E-score; in that of CACTATTA, 0.202 E-score; in that of AATCTACC, 0.447 E-score. Take TACTTGCA: the binding signal came to 0.167 E-score. The value for CTTCTACC was 0.348 E-score; that for ATTTCTAG was 0.366 E-score. The value for GGAAAACA was -0.00212 E-score; that for TGCGCGCA was 0.0584 E-score; that for ACGGGGAA was 0.0307 E-score. The value for ACCGGTAA was 0.192 E-score; that for ATTAATTA was 0.391 E-score. Take CAGTGTAC: the binding signal was 0.0867 E-score.

With GATATCCA, the binding signal stood at 0.0457 E-score.

For GACCATAA, the binding signal is 0.0376 E-score. Turning to ATATTAAA, the binding signal was found to be 0.385 E-score. Regarding GTAGATTA, the binding signal is 0.344 E-score. In the case of CCAAGTTC it was -0.0242 E-score; in that of AGACTAGA, 0.199 E-score; in that of CGATTATC, 0.0925 E-score. In the case of CACTTGTA it was 0.238 E-score; in that of GTTAACTA, 0.376 E-score. In the case of GTAACTAA it was 0.353 E-score.

Turning to CATCTACA, the binding signal was 0.0976 E-score. In the case of ATCTCTAA it was 0.106 E-score; in that of TGGCGAAA, 0.0439 E-score. The value for CAAGAACC was -0.0441 E-score. As to GAGTCCTA, the binding signal is -0.119 E-score.

Take CGTCGAAA: the binding signal was found to be 0.106 E-score. In the case of GAATTTAA it was 0.124 E-score.

Consider ACGGTAGA, for which the binding signal was found to be 0.318 E-score. In the case of GGTAGGTA it was 0.331 E-score; in that of ACTCGTAC, 0.0277 E-score. In the case of ATACCATC it was 0.0328 E-score; in that of GAAGAGGA, -0.151 E-score; in that of CATAGAAA, 0.105 E-score. In the case of CGTGGTCA, the binding signal is -0.0431 E-score. The value for CATAATAA was 0.281 E-score. The value for TATAGAAA was 0.397 E-score; that for ACTACCAC was 0.383 E-score; that for AGAAATTA was 0.344 E-score. The value for GAGGTAGC was -0.122 E-score. Consider CATGTCCG, for which the binding signal was determined as 0.0905 E-score.

For ATCTACCA, the binding signal was 0.469 E-score.

Regarding AATATTCC, the binding signal was 0.106 E-score. As to CCTACCAC, the binding signal is 0.251 E-score. The value for CAACGGCA was -0.159 E-score; that for CTGTAAAA was 0.0478 E-score. ATGATGGG: the binding signal is -0.0998 E-score. With CATACAAA, the binding signal is 0.219 E-score. The value for AAAATGTA was 0.316 E-score; that for AGTAGCTC was 0.14 E-score. Regarding ACATGCGG, the binding signal is 0.0405 E-score.

Consider GACCTTGC, for which the binding signal came to -0.129 E-score. GTCTACAA: the binding signal was -0.0759 E-score. For the sequence ATATAGTG, the binding signal was 0.253 E-score. The value for AACTAGAG was 0.0733 E-score; that for AATACATA was 0.308 E-score; that for CATATAGC was 0.127 E-score. As for CTGACAAG, the binding signal amounted to -0.143 E-score. In the case of ACATATGA it was 0.00179 E-score; in that of CTAAAGTC, 0.0658 E-score.

Take AGTATATG: the binding signal was 0.264 E-score.

Consider CGTTCTAG, for which the binding signal amounted to 0.22 E-score.

As to AAATACGA, the binding signal is 0.0254 E-score. The value for CTTTGTAC was 0.249 E-score; that for TAGTAGCA was 0.316 E-score.

Consider AAATGTAA, for which the binding signal worked out at 0.349 E-score. With ATCTATCA, the binding signal was determined as 0.451 E-score. The value for CTGGAGGA was -0.0909 E-score; that for CGTACTTA was 0.23 E-score; that for CAAAGTAG was 0.194 E-score. In the case of ACTAAAAC it was 0.26 E-score; in that of AATTCTAT, 0.286 E-score; in that of CTATGTTA, 0.256 E-score. The value for GACTACAC was -0.000838 E-score; that for CATGTAAA was 0.25 E-score. Turning to ACCGGAAA, the binding signal is -0.1 E-score.

As to CAAATCTC, the binding signal came to 0.0537 E-score. On to GATAGACC, for which the binding signal was 0.022 E-score. In the case of TCTACTCA it was 0.188 E-score; in that of CGATAAGC, 0.0146 E-score; in that of CGTTGGAG, -0.19 E-score.

With CATTCGAA, the binding signal was 0.101 E-score.

In the case of ACTACTAT, the binding signal amounted to 0.46 E-score. As for CTATATAC, the binding signal is 0.376 E-score. The value for AATTTAGT was 0.165 E-score; that for GAATAGTA was 0.325 E-score. In the case of CTACTACA, the binding signal was found to be 0.366 E-score. The value for AGTTGAAC was -0.0218 E-score; that for GTTATACA was 0.253 E-score. In the case of AAGCAAGT it was -0.0255 E-score; in that of CACAAATA, 0.243 E-score. With GAAATGTA, the binding signal turned out to be 0.329 E-score. The value for AATCGCCA was -0.00284 E-score; that for CGGCACTA was 0.0999 E-score. In the case of GTATTTGA it was 0.0326 E-score.

Regarding AGTAGCTA, the binding signal was 0.37 E-score. In the case of CAATTGTA it was 0.251 E-score; in that of CACATTAG, 0.175 E-score; in that of CACTACCC, -0.0292 E-score.

As for CGAAACAA, the binding signal was found to be 0.0284 E-score.

Turning to ATTTTTAC, the binding signal is 0.328 E-score. Take GTTTGTTA: the binding signal is 0.13 E-score. Take CACTACAC: the binding signal was determined as 0.0572 E-score. The value for ATGACGTA was -0.0485 E-score. On to CAGTATGC, for which the binding signal stood at -0.144 E-score. As to AAGGCGAT, the binding signal was -0.0931 E-score. The value for ATTTAAAA was -0.0263 E-score; that for AATATCTA was 0.343 E-score; that for CTATTACC was 0.312 E-score. Turning to ACATCTAG, the binding signal is 0.323 E-score.

As for CATAGATA, the binding signal worked out at 0.297 E-score. As for ATAGGGAC, the binding signal is -0.176 E-score. In the case of AAGTAGAC it was 0.021 E-score; in that of GGCGGTAC, -0.0765 E-score; in that of GAAAGTGC, -0.0315 E-score. Consider GAGCTACA, for which the binding signal was 0.151 E-score.

AGCCAATA: the binding signal was found to be -0.0503 E-score. In the case of GAGCCTAC it was -0.193 E-score. The value for AATGATGC was 0.103 E-score; that for GTACCTAC was 0.349 E-score.

As for ACTATAGT, the binding signal came to 0.411 E-score. The value for ATGTAGTG was 0.163 E-score. The value for TAGATATA was 0.359 E-score; that for CAATGACG was -0.168 E-score; that for CTATATAG was 0.413 E-score. The value for GCTTGAAC was -0.0848 E-score.

ACTACTAC: the binding signal was 0.419 E-score. In the case of CCGTAGCA it was 0.075 E-score. The value for AAGGCGCT was -0.115 E-score; that for ATTACAGC was 0.215 E-score; that for CTATCTAA was 0.282 E-score. The value for ATACCACG was 0.0833 E-score; that for TCGTTTAA was 0.00225 E-score.
